Active and inactive are the calls of the source.

Assay [1] can be described thus: binders of probe aFSTL3 on microarray, primary screen, stem cell growth factor project, biochemical, small-molecule microarray, fluorescence 635/667 (AID 1064).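 Also: measures binding of the biotinylated anti-FSTL3 antibody to printed compounds.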 The note with it: higher = more signal.
Assay [2] in a line: binders from COS7 lysate, DM2A8 probe, primary screen, torsin A project, cell lysate, small-molecule microarray, fluorescence 635/667 (AID 1065). The note with it: higher = more signal, COS7 lysate expressing mutant human TOR1A.
Assay [3] in a line: binders of probe aFGF2 on microarray, primary screen, stem cell growth factor project, biochemical, small-molecule microarray, fluorescence 635/667 (AID 1067).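 Also: measures binding of biotinylated aFGF2 protein to printed compounds on slides; z-score merges feature fluorescence and signal-to-noise across triplicate slides.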 Particulars: higher = more signal.
Assay [4] is described as follows: binders of probe aFGF10 on microarray, primary screen, stem cell growth factor project, biochemical, small-molecule microarray, fluorescence 635/667 (AID 1071).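 Also: score merges 667 nm spot intensity and signal to noise from triplicate slides.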 Particulars: higher = more signal.
The target in assay [5] is Neurogenic locus notch homolog protein 2 (Homo sapiens) (UniProt Q04721). In words: Notch2 binders on small-molecule microarrays, primary screen, biochemical, small-molecule microarray, 635 nm fluorescence, stem cell growth factors (AID 1073). Particulars: Notch2 binding, higher = more signal.
For assay [6], the target named is Pro-neuregulin-1, membrane-bound isoform (Homo sapiens) (UniProt Q02297). In words: NRG1 binders on small-molecule microarrays, primary screen, psychiatric disease protein project, biochemical, small-molecule microarray, fluorescence 635/667 (AID 1075).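 Also: score combines 667 nm spot fluorescence with signal to noise.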 The note with it: NRG1 binding, 635 nm fluorescence, higher = more signal.
Sequence of Pro-neuregulin-1, membrane-bound isoform (Homo sapiens) (Q02297 whole entry, looked up, the tested form may be a part, canonical isoform): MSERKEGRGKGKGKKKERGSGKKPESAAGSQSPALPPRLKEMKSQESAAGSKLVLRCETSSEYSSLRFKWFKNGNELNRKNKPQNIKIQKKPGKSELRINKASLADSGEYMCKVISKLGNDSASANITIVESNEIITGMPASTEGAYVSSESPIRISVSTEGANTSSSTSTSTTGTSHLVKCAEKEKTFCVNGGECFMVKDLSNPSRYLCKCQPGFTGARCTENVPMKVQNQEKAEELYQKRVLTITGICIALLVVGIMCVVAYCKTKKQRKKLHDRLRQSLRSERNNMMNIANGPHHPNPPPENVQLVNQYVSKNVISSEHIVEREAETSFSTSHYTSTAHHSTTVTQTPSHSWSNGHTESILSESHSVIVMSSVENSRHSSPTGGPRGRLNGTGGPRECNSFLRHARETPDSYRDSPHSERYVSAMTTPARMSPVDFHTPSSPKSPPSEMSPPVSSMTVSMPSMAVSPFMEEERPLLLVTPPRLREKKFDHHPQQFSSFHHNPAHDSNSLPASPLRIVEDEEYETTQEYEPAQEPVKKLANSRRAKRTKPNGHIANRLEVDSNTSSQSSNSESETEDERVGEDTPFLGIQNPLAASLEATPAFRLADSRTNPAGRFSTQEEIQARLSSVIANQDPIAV
Assay [7] has as its system Neuregulin-1 EGF-like domain. The assay is described as follows: binders of neuregulin-1 EGF-like domain, primary screen, biochemical, small-molecule microarray, 635 nm fluorescence (AID 1081).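 Also: binding of the protein to compounds printed on small-molecule microarray slides.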 Particulars: small-molecule microarray binding, higher = more signal.
A short description of assay [8]: FRG1 promoter luciferase signal modulators, primary screen, FRG1 inhibition for FSHD, cell-based, C2C12 myotubes, firefly/Renilla luciferase, luminescence (AID 1084). Particulars: higher = more signal, called active from +8 up or from −8 down.
Assay [9] in a line: binders of probe aFST on microarray, primary screen, stem cell growth factor project, biochemical, small-molecule microarray, fluorescence 635/667 (AID 1086).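 Also: score merges 667 nm fluorescence with signal-to-noise of each printed compound spot.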 The note with it: higher = more signal.
The nature of assay [10]: binders of probe aHhip on microarray, primary screen, stem cell growth factor project, biochemical, small-molecule microarray, fluorescence 635/667 (AID 1087).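 Also: score merges spot fluorescence at 667nm with spot signal to noise ratio.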 The note with it: higher = more signal.
Assay [11] deals with PRMT1 (protein arginine N-methyltransferase 1). In words: PRMT1 binders on small-molecule microarrays, primary screen, biochemical, small-molecule microarray, 635 nm fluorescence (AID 1088).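 Also: binding of Prmt1 protein to compounds spotted on small-molecule microarray slides.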 Particulars: small-molecule microarray binding, higher = more signal.
Assay [12] can be described thus: yeast growth modulation, basal conditions, primary screen, YJM789 clinical isolate, OD600, 24 h (AID 1089).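 Also: growth of clinical yeast isolate S. cerevisiae YJM 789 seeded 1000 cells per well; test concentration not given here.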 Particulars: S. cerevisiae YJM789 growth, higher = more signal, called active from +8 up or from −8 down.
A short description of assay [13]: fission yeast growth modulation, primary screen, strain 972, OD600, 24 h, no modulator (AID 1090).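 Also: basal condition with compound alone and no growth modifier present; test concentration not given here.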 Particulars: S. pombe 972 growth, higher = more signal, called active from +8 up or from −8 down.
Assay [14] is described as follows: S. cerevisiae growth modulation with rapamycin, primary screen, strain BY4716, OD600, 96 h (AID 1091). Also: test concentration not given here. The note with it: higher = more signal, called active from +8 up or from −8 down.
In assay [15] the target is Torsin-1A-interacting protein 2 (Homo sapiens) (UniProt Q8NFQ8). The assay is described as follows: LULL1 binders on small-molecule microarray, primary screen, cell lysate, human LULL1 lysate, 635/667 nm fluorescence (AID 1092).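 Also: probe is lysate of COS7 cells overexpressing human LULL1; score merges per-feature 667 nm fluorescence with signal-to-noise.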 Particulars: hLULL1 lysate binding, 635 nm fluorescence, higher = more signal.
Sequence of Torsin-1A-interacting protein 2 (Homo sapiens) (Q8NFQ8 whole entry, looked up): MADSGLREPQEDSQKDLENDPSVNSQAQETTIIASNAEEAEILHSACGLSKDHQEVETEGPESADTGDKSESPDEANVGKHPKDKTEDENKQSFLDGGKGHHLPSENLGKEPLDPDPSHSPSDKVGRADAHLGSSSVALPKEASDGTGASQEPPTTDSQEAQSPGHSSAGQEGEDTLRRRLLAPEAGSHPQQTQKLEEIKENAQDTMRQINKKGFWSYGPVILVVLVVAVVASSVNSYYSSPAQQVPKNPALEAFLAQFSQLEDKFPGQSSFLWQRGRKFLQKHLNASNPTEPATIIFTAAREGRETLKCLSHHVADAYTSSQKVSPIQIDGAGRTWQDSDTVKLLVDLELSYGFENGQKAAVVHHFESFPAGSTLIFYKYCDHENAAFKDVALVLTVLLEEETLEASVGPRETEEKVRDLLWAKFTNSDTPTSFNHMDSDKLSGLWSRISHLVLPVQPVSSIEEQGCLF
The nature of assay [16]: E. coli growth modulation, two-sided OD650, primary screen, E. coli filamentation project, strain DRC41, 24 h (AID 1093).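 Also: MC1000 strain lacking acrAB efflux and sulA so SOS filamentation is blocked; test concentration not given here.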 The note with it: OD650, 24 h, higher = more signal, called active from +8 up or from −8 down.
The nature of assay [17]: small-molecule microarray binders of probe aLefty2, primary screen, biochemical, biotinylated probe, 635/667 nm fluorescence (AID 1094).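 Also: score merges spot fluorescence near 667 nm with spot signal-to-noise ratio.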 The note with it: higher = more signal.
The test system of assay [18] is Noggin (protein binding on small-molecule microarray). In words: Noggin binders on small-molecule microarray, primary screen, biochemical, 635/667 nm fluorescence (AID 1095).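 Also: score merges 667 nm feature fluorescence with signal to noise over triplicate slides.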 Particulars: 635 nm fluorescence, higher = more signal.
Assay [19] has as its target Neurogenic locus notch homolog protein 3 (Homo sapiens) (UniProt Q9UM47). The assay is described as follows: NOTCH3 binders on small-molecule microarray, primary screen, biochemical, 635/667 nm fluorescence (AID 1096). The note with it: NOTCH3 binding, 635 nm fluorescence, higher = more signal.
Assay [20] can be described thus: small-molecule microarray binders of probe aEGFR, primary screen, biochemical, biotinylated probe, 635/667 nm fluorescence (AID 1097).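 Also: probe is a biotinylated anti-EGFR antibody binding compounds printed on slides; score combines fluorescence near 667 nm and signal to noise of each spot.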 The note with it: higher = more signal.

Sequence of Neurogenic locus notch homolog protein 3 (Homo sapiens) (Q9UM47 whole entry, looked up): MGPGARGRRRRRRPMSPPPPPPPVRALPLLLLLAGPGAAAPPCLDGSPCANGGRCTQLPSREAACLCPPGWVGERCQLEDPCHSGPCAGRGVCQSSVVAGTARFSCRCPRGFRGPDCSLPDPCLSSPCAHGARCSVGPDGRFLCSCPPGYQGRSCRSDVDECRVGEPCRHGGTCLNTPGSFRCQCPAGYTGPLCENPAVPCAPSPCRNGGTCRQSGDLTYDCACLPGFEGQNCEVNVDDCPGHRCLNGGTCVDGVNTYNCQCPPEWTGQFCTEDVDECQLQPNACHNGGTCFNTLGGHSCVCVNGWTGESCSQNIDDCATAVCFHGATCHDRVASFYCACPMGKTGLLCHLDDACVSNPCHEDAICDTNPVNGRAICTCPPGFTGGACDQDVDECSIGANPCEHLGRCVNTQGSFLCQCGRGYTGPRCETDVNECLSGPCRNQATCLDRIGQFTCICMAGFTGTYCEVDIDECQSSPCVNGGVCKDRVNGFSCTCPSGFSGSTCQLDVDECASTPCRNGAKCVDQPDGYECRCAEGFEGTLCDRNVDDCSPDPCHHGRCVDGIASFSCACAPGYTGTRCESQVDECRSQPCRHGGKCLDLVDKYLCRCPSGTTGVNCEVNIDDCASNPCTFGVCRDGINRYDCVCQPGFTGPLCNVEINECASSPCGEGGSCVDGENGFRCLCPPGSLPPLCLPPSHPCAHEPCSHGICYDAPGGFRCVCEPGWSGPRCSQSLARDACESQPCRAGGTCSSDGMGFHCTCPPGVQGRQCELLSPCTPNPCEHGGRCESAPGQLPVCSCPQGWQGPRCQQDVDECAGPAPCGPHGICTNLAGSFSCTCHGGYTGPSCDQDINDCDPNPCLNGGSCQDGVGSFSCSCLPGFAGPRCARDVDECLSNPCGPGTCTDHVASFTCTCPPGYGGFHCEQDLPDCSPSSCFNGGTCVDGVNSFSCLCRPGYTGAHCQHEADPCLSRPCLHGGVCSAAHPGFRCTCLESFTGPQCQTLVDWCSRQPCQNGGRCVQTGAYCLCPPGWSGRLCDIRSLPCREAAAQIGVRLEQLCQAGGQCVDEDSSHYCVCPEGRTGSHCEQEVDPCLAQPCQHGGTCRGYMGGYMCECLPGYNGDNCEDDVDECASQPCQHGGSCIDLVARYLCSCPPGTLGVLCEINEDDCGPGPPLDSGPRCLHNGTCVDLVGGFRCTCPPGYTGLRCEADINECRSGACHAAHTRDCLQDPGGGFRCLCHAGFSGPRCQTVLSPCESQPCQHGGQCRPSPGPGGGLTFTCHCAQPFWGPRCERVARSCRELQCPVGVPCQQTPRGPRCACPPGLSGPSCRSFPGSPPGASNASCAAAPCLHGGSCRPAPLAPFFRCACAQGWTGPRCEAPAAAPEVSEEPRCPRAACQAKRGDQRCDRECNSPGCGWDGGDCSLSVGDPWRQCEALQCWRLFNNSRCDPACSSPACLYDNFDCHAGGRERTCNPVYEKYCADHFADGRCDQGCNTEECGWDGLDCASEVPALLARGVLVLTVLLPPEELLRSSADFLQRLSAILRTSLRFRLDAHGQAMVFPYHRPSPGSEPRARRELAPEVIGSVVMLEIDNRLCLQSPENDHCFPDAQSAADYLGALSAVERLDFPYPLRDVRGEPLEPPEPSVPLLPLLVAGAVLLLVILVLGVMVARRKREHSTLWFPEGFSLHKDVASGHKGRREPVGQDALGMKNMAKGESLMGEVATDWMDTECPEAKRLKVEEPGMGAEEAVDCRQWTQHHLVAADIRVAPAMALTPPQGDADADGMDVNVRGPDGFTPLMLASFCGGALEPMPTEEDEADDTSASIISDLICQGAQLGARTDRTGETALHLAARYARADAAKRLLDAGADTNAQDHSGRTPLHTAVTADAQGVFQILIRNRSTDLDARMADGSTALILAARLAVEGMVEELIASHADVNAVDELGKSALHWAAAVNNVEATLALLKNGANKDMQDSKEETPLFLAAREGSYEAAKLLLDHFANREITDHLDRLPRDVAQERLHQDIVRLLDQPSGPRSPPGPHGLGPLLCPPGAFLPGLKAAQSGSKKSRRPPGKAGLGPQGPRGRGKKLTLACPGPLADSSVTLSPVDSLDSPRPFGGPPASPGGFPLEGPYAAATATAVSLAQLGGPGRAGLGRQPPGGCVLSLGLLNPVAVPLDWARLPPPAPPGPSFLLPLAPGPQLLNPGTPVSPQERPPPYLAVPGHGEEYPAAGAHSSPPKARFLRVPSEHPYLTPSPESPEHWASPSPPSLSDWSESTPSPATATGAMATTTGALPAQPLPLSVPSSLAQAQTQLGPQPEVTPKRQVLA

As to `CC(C)C[C@@H]1NC(=O)[C@@]23C(=O)N[C@@H](Cc4ccccc4)C2[C@H](C)[C@@]2(C)O[C@H]2C3/C=C/CC/C=C/CNC(=O)[C@@H](C)NC1=O` (stereo not given in full), the composite z-score is -0.574 in [1]; 0.408 in assay [2]; -0.178 in [3]; 0.408 in [4]; 0.578 in assay [5]; -0.418 in assay [6]. Also, the composite z-score in assay [7] is 0.635; in assay [9], 0.17; in assay [10] it was 0.21; in assay [11] it was 0.118; in [15], -0.664; in assay [17] it was -0.19. The composite z-score was 1.28 in [18], 0.71 in assay [19] and -0.162 in assay [20]. The z-score in [8] is -1.05 (inactive); in assay [12], 0.395 (inactive); in assay [13], -0.619 (inactive); in assay [14], -0.697 (inactive); in [16], 2.82 (inactive).
On to `CC(C)(C)OC(=O)CC[C@@]1(C(=O)NCc2ccccc2)N=C(c2ccc(OCCCO)cc2)O[C@@H]1c1ccccc1CN=[N+]=[N-]`, for which the composite z-score in assay [1] amounted to 0.492; in [2], 1.41; in assay [3] it was 0.015; in [4], 1.18; in assay [5], 1.49; in assay [6], 1.16. Further, the composite z-score was 1.15 in assay [7]; 1.19 in assay [9]; -0.148 in assay [10]; 1.53 in assay [11]; 2.3 in assay [15]; 0.387 in assay [17]. Further, the composite z-score in [18] is 0.958; in [19], 1.14; in assay [20], 0.236. The z-score in assay [8] is 0.59 (inactive); in assay [12] it was -0.0222 (inactive); in [13] it was -0.0704 (inactive); in assay [14] it was -0.13 (inactive); in assay [16] it was 2.64 (inactive).
Turning to `C=CCNC(=O)[C@H]1[C@@H]2C(=O)O[C@@H](c3ccccc3)[C@@H](c3ccccc3)N2[C@@H](c2ccccc2OCCO)[C@]12C(=O)N(C(=O)OCCOC)c1ccc(C#CCCO)cc12`, the composite z-score was found to be 1.61 in [1]; 1.31 in [2]; 0.0603 in assay [3]; 0.853 in assay [4]; 0.83 in [5]; 0.79 in assay [6]. Also, the composite z-score is 1.11 in assay [7]; 1.24 in [9]; 0.511 in assay [10]; 1.43 in assay [11]; 1.36 in assay [15]; 0.994 in assay [17]. Moreover, the figures for the composite z-score in assay [18], in assay [19] and in assay [20] were 1.59, 1.12 and 0.596, respectively. Further, the z-score is -4.05 (inactive) in assay [8]; 0.827 (inactive) in assay [12]; -3.06 (inactive) in assay [13]; 3.43 (inactive) in assay [14]; 1.68 (inactive) in assay [16].
On to `COc1ccc([Si](C)(C)[C@H]2[C@H](CC(=O)N(CCO)Cc3ccccc3)O[C@@]3(C(=O)N(Cc4ccc(N5CCC5=O)cc4)c4ccccc43)[C@@H]2C)cc1`, for which the composite z-score in [1] is 0.278; in assay [2], 0.323; in [3], -0.128; in assay [4], -1.07; in assay [5] it was -0.741; in [6], 1.02. The composite z-score in assay [7] is 0.469; in [9], -0.336; in assay [10], -0.226; in assay [11], 0.499; in assay [15], 0.953; in assay [17] it was -0.166. Besides, the composite z-score in [18] is -0.156; in assay [19] it was -0.813; in assay [20], -0.302. The z-score in assay [8] is -2.75 (inactive); in [12] it was 0.478 (inactive); in [13], 0.617 (inactive); in assay [14], 1.96 (inactive); in assay [16] it was 1.48 (inactive).
For the compound `C=C[C@H](OC)[C@@H](OC(=O)Nc1ccc(OC)cc1)c1ccc(OC)c(O)c1`, the composite z-score in assay [1] was 1.46; in [2] it was -0.68; in assay [3], -0.209; in [4] it was -1.29; in assay [5], -2.83; in [6], 0.272. In addition, the composite z-score in [7] was 0.843; in assay [9], -1.11; in assay [10], -0.487; in [11], -1.07; in [15], -0.0649; in assay [17] it was -0.21. For the same compound, the composite z-score in [18] was -1.8; in assay [19], -0.805; in assay [20] it was -0.373. In addition, the z-score in assay [8] is 1.51 (inactive); in assay [12], 0.698 (inactive); in assay [13] it was -0.133 (inactive); in assay [14], 0.551 (inactive); in [16], 2.09 (inactive).

These data come from PubChem BioAssay.
